Screens from PubChem.
In the library only some 21% were active in any assay of this set; here they are far more common.
DT40 TDP1 CPT – growth inhibition of DT40 Tdp1-/-;hTDP1 cells with camptothecin (screen for TDP1 inhibitors) | chicken DT40 Tdp1-/-;hTDP1 cells + 20 nM CPT, ATP luminescence, 48 h | Potency, µM (top dose mostly 46.2 µM), for inactives: at the highest dose activity change, negative = growth inhibition, usual class: inhibitors | 420,000 tested, 12% active | AID 686979; note: potency is the fitted concentration of half-maximal effect; % is set by controls: 0 for no effect and ±100 for the full control effect; nearly all actives have a fitted effect of over 55% in size
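Cell growth measured by CellTiter-Glo luminescence after a minimum 48 h, 37 C compound exposure with 20 nM CPT in Tdp1-knockout DT40 cells stably expressing hTDP1, seeded 400/well; qHTS titration format.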
IL1B secr inh – inhibitors of inflammasome signaling (IL-1 beta secretion); THP-1 LPS/ATP IL-1B secretion, AlphaLISA, 16 h; active compounds read low; activity change, % at 57.5 µM; 360,000 tested, 4.7% active; in the data active = activity change below about -50%; inconclusive = mostly about -30% to -49%; note: % is set by controls: 0 for no effect and ±100 for the full control effect
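Secreted IL-1B measured by AlphaLISA bead assay after 16 h compound exposure of THP-1 cells; compounds (final up to 57.5 uM) added 1 h before LPS (250 ng/mL) and ATP (1.25 mM) stimulation; lower signal means less secretion.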
ClpP mod – qHTS Assay for Activators of ClpP; Potency, µM (doses to about 57.5 µM), for the others: at the top dose activity change, negative = active; 340,000 tested, 1.9% active; purified B. subtilis ClpP, FRET peptide cleavage, 20 min; active = well fitted falling curve with a large enough effect; inconclusive = small, poorly fitted or top-dose-only effect; inactive = no such curve, though single readings can be large or run the other way; note: potency is the fitted concentration of half-maximal effect; the source files actives as falling curves though it sought activators and does not explain the sign; nearly all actives have a fitted effect of over 65% in size
Target sequence (P80244 whole entry, looked up): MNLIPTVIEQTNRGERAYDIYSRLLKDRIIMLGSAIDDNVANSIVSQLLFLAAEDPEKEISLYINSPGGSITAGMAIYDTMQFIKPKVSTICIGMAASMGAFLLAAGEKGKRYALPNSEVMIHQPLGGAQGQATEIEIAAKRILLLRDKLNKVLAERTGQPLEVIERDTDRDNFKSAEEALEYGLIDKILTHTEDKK
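Purified B. subtilis ClpP, 10 microg/mL final in Tris/HCl pH8 with KCl, BSA, glycerol and Tween-20, cleaved an Abz/nitrotyrosine-quenched decapeptide. Fluorescence (ex 320, em 430) was read at 0 and 20 min at room temperature. Delta was normalized to 5.8 microM ADEP and DMSO/no-enzyme controls.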
TDP1 cell noCPT – qHTS for Inhibitors of human tyrosyl-DNA phosphodiesterase 1 (TDP1): qHTS in cells in absence of CPT; 420,000 tested, 15% active; DT40 Tdp1-/- hTDP1 cells, no CPT, ATP luminescence, 48 h; Potency, µM (titrated, usually from 46.2 µM), for the others: top-dose activity change, negative = growth inhibition, most hits filed as inhibitors; AID 686978, 2013; note: potency is the fitted concentration of half-maximal effect; % is set by controls: 0 for no effect and ±100 for the full control effect; nearly all actives have a fitted effect of over 55% in size
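A cellular qHTS used chicken DT40 cells lacking endogenous Tdp1 but carrying stably transfected human TDP1. Compounds were applied without camptothecin, and cell growth kinetics were judged by ATP-dependent luminescence after ≥48 hr.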
DRD3 agonist – D3 dopamine receptor (human) agonism | max activation, % | D3R DiscoveRx beta-arrestin cells, luminescence, 90 min | 410,000 tested, 0.58% active | P35462; in the data active = max activation above about 30%; note: 0% is about no effect
Target sequence (P35462 whole entry, looked up): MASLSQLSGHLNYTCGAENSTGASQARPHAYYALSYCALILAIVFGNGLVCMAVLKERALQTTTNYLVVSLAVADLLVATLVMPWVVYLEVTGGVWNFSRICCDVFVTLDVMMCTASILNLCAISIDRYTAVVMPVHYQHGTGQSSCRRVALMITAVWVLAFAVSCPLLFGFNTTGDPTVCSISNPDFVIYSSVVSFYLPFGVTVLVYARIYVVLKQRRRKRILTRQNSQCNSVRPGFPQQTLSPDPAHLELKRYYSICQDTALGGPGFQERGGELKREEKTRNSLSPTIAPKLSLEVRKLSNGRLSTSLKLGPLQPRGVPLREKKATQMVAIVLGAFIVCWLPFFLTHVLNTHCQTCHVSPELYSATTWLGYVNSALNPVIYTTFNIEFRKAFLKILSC
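Cells at 1500/well, incubated overnight, then treated with pinned compounds (dopamine as control) for 90 min at 37 degrees C. DiscoveRx reagent added for 30 - 60 minutes at room temperature; luminescence read.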
D3 antag – antagonists of human D3 dopamine receptor; D3R cells, DiscoveRx beta-arrestin luminescence, antagonist mode; active compounds read low; P35462; max response, negative = inhibition, %; AID 652054; 360,000 tested, 2.5% active; in the data active = max response below about -50%; inconclusive = no clear call, values can overlap the other calls; note: % is set by controls: 0 for no effect and ±100 for the full control effect
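Cells expressing the human receptor were seeded at 1500 cells/well, incubated overnight at 37 degrees C in 5% CO2, then exposed to library compounds with dopamine controls for 90 minutes at 37 degrees C before luminescent detection.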
Starred values were filed as active, the others as inactive; i = inactive; ? = inconclusive; nt = no result shown; [ ] = dose if it differs, or a comment. Unless noted, calls come from the whole dose curve; as a rule, active = well fitted inhibition curve with a large enough effect; inconclusive = small, poorly fitted or top-dose-only effect; inactive = flat fitted curve, though single readings scatter.

SMILES	DT40 TDP1 CPT	IL1B secr inh	ClpP mod	TDP1 cell noCPT	DRD3 agonist	D3 antag
CCOC(=O)C1CCCN(C(=O)c2cccc3ccccc23)C1 (stereo not drawn)	10%	34	nt	4%	3	-8
COc1ccc(C=O)cc1Cn1c(C)cc(C)c(C#N)c1=O	16µM*	31	nt	16µM*	-1	11
O=C(/C=C1\NC2(CCCC2)Cc2ccccc21)C(=O)N/N=C/c1ccccc1O	3.7µM*	54	1%	2.1µM*	-8	1
Cc1ccc(NC(=O)CN(C)C(=O)Cn2ncc(Cl)c(Cl)c2=O)cc1	3.3µM*	-105*	-5%	2.6µM*	-7	-20
O=C(CSc1ccccc1)N/N=C/c1ccccc1O	4.1µM*	144	nt	2.6µM*	19	22
O=C(N/N=C/c1ccccn1)C1CC1	1%	40	2%	-13%	2	0
O=[N+]([O-])c1cc(C(F)(F)F)ccc1NCCCCNS(=O)(=O)c1ccc(Cl)cc1	13µM*	-56*	2%	15µM*	-16	?
CCSC1=C(C#N)C(c2ccc(Cl)cc2)C2=C(CCCC2=O)N1 (stereo not drawn)	1.5µM*	-10	-20%	1.5µM*	-5	-7
COc1ccc(CNC(=O)CN2C(=O)COc3ccccc32)c(OC)c1	-4%	nt	1%	-24%	6	nt
CC1CCN(CCC(=O)Nc2ccc(Cl)cc2)CC1	4%	-16	nt	-22%	-15	-64*
CCOC(=O)C(=O)Nc1ccccc1C(=O)NC(C)C	-17%	10	2%	3%	38*	-11
CCOC(=O)c1c(-c2ccc(C)cc2)csc1NC(=O)c1nc(SCC)ncc1Cl	-4%	nt	-2%	-15%	-8	nt
COc1cccc(N2CCN(C(=O)c3ccc(CS(=O)c4ccccc4Cl)o3)CC2)c1 (stereo not drawn)	0.029µM*	55	2%	0.0052µM*	-13	9
C/C(=N\NC(=O)c1cccc(S(=O)(=O)N2CCOCC2)c1)c1cc2ccccc2o1	?	7	-5%	?	-13	-13
COc1ccccc1-c1csc(Nc2ccc(Oc3ccccc3)cc2)n1	18µM*	7	-4%	?	2	9
Cc1noc(C)c1-c1cc(NCc2ccccc2)ncn1	?	nt	nt	23µM*	nt	nt
COc1ccc(CCNC(=O)CN(c2ccc(OC)c(OC)c2)S(=O)(=O)c2ccc(C)cc2)cc1	-7%	47	nt	-21%	-3	-4
COc1ccc(N(CC(=O)NCCSc2ccccc2)S(C)(=O)=O)cc1	0%	-11	nt	-8%	24	-3
Cc1nn(-c2ccccc2)c(N)c1C1(O)C(=O)N(C(C)C)c2ccccc21 (stereo not drawn)	6.5µM*	1	0%	8.2µM*	3	-4
COCCc1ccc(OC2(C)CCN(Cc3ccc(OC)c4ccccc34)C2)cc1 (stereo not drawn)	?	11	-13%	16µM*	-3	2
CCc1ccc(C(=O)CCC2CCCCC2=O)cc1 (stereo not drawn)	?	-4	2%	16µM*	-10	-17
COc1ccc(-c2c3c(=O)n(C)c(=O)n(C)c3cn2-c2cccc(N)c2)cc1	?	nt	?	23µM*	5	nt
C[C@H]1CN=C(Nc2ccccc2)N1CCc1ccccc1	-12%	3	1%	-10%	-39	-4
COCc1c(C(=O)N2CCN(C3CCCCC3)CC2)cnn1-c1ncc(C)c(-c2cccs2)n1	2%[9.04 µM]	nt	nt	-5%	nt	nt
O=C(CN1C(=O)NC(Cc2c[nH]c3ccccc23)C1=O)NCCc1ccccc1 (stereo not drawn)	-4%	-27	nt	-15%	1	0
SMILES	DT40 TDP1 CPT	IL1B secr inh	ClpP mod	TDP1 cell noCPT	DRD3 agonist	D3 antag
CC(=O)NC(C)(c1ccccc1)c1nc(-c2cnc3ccccc3c2)cs1 (stereo not drawn)	?	-6	?	15µM*	0	-6
COc1ccc2c3n(nc2c1)CCN=C3c1ccc(C)cc1	16µM*	5	-1%	?	-3	?
COC(=O)c1sc(N2C(=O)c3oc4ccccc4c(=O)c3C2c2cccs2)nc1C (stereo not drawn)	18µM*	-7	-5%	16µM*	5	-18
CCS(=O)(=O)NC(C)C(c1cccs1)N1CCN(c2ccc(F)cc2)CC1 (stereo not drawn)	?	16	1%	21µM*	1	20
CCCOc1ccc(CNC(=O)c2cc3ccccn3n2)cc1	?	nt	-11%	?	-9	nt
O=c1cc(-c2ccccc2O)oc2cc(O)cc(O)c12	30µM*	nt	nt	21µM*	nt	nt
CCc1nc(Oc2cccc(F)c2)c2oc3ccccc3c2n1	?	nt	-3%	?	4	nt
CCCCn1c(N)c(N(CC)C(=O)CSc2nnnn2-c2cc(C)ccc2C)c(=O)[nH]c1=O	4%	-14	0%	-14%	4	-4
CCOc1ccc(/C=N/Nc2nc(N3CCCC3)nc(N3CCCC3)n2)cc1OC	-30%	1	-5%	?	21	12
CC(C)OCCCNC(=O)c1c(N)n(/N=C/c2cccs2)c2nc3ccccc3nc12	?	-29	-9%	?	4	26
Cc1ccc2nc(NC(=O)CN3C(=O)NC4(CCCC4)C3=O)sc2c1	?	2	-3%	?	-10	-16
COc1ccc(Cn2nc(-c3ccccc3)c(N3CCCCC3)cc2=O)cc1	?	-232*	nt	12µM*	-7	3
COc1ccccc1OCCn1cc(/C=N/NC(=O)c2ccncc2)c2ccccc21	-28%	-7	1%	18µM*	3	9
Clc1ccc2nc(C3CCCCC3)c(Cc3ccccc3)n2c1	-7%	28	-5%	-28%	6	23
CCN(Cc1ccccc1)Cc1c(O)ccc2oc(C)c(C(=O)Nc3ccc(C)cc3C)c12	7.3µM*	nt	?	7.3µM*	13	nt
CCOc1ccccc1C(=O)NCC(=O)NNC(=O)CN(C)S(=O)(=O)c1ccc(Cl)cc1	21µM*	-4	-1%	12µM*	5	-17
COc1ccc(CNC(=O)CCc2cn(Cc3cc(C)ccc3C)c3ccccc23)cc1OC	4.6µM*	nt	?	5.8µM*	-13	nt
CCOC(=O)N1CCN(Cc2nnc(-c3ccccc3C)o2)CC1	4%	6	1%	-13%	-21	0
CN(CC(=O)Nc1ccc(Cl)c(C(F)(F)F)c1)C(=O)c1cccnc1Sc1ccccc1	?	32	-2%	?	1	9
